Results filed as inconclusive are left out. Unmarked numbers belong to inactive results. Activity calls are given as the source filed them. Calls come from the whole dose curve; as a rule, active = well fitted inhibition curve with a large enough effect; inconclusive = small, poorly fitted or top-dose-only effect; inactive = flat fitted curve, though single readings scatter.
The compounds below were run against Voltage-gated inwardly rectifying potassium channel KCNH2 (Homo sapiens) (UniProt Q12809) (assay: qHTS Assay for Small Molecule Inhibitors of the Human hERG Channel Activity (AID 588834;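 note: lower thallium flux fluorescence means stronger hERG block; nearly all actives have a fitted effect of over 50% in size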; note: potency is the fitted concentration of half-maximal effect; for activity change, negative = inhibition: top concentration of the series differs between compounds; % is set by controls: 0 for no effect and ±100 for the full control effect)). Conditions: U2OS BacMam hERG, FluxOR thallium flux fluorescence; series mostly up to 46.1 µM; activity change, negative = inhibition: at the top concentration.
Chain of Voltage-gated inwardly rectifying potassium channel KCNH2 (Homo sapiens) (Q12809 whole entry, looked up): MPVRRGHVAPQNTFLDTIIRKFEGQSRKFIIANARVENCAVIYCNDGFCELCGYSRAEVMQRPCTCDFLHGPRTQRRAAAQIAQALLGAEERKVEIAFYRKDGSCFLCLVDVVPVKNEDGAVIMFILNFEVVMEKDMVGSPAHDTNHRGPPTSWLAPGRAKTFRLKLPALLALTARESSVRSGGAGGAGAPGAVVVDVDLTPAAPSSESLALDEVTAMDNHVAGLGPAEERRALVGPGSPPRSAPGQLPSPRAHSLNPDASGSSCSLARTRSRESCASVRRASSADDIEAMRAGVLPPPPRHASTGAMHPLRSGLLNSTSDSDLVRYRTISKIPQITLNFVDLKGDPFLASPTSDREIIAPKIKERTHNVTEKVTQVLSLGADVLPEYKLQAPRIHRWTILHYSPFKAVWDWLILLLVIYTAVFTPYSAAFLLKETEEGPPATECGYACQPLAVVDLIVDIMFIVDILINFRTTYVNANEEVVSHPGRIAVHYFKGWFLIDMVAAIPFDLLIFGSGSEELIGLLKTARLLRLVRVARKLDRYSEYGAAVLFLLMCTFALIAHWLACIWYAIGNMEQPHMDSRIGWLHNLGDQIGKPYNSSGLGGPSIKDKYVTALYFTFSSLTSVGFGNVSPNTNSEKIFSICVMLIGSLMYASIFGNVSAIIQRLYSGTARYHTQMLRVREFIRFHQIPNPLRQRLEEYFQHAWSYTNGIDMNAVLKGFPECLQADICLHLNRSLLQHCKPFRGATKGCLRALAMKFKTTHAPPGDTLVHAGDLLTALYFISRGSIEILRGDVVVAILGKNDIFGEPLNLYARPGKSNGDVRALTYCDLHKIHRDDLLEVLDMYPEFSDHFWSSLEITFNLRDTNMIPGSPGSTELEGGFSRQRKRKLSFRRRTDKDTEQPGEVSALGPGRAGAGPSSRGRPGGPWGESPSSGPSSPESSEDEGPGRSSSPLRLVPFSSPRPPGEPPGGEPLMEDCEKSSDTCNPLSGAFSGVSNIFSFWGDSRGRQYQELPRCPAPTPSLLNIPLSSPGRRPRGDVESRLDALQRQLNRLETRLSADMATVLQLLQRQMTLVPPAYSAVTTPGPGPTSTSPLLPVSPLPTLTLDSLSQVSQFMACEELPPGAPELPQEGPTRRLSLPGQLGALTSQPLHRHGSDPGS
In short: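 Concentration-response qHTS measuring drop in thallium-sensitive dye signal. U2OS cells carrying BacMam hERG; compound exposure ~10 min, then stimulation buffer and 2 min read at 1 sec intervals.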

Row | SMILES | activity change, negative = inhibition | Potency
1 | Cc1c(N(C)CS(=O)(=O)O)c(=O)n(-c2ccccc2)n1C | 5.51% [at 20.6 µM] | –
2 | COc1ccc(CN2CCN(C(c3ccc(F)cc3)c3ccc(F)cc3)CC2)c(OC)c1OC | – | 1.12 µM (active)
3 | COc1c2occc2c(OC)c2c(=O)cc(C)oc12 | -1.26% [at 20.6 µM] | –
4 | CCN(CC)C(=O)/C(C#N)=C/c1cc(O)c(O)c([N+](=O)[O-])c1 | 15.5% | –
5 | CN1CCC[C@@H]1c1cccnc1 | -23.2% | –
6 | Cc1c(C(N)=O)cc([N+](=O)[O-])cc1[N+](=O)[O-] | -9.61% | –
7 | CN1C(CCl)Nc2cc(Cl)c(S(N)(=O)=O)cc2S1(=O)=O (stereo not drawn) | 1.16% | –
8 | c1ccc(CNCCNCc2ccccc2)cc1 | -15.8% | –
9 | CC(=O)OCC(=O)[C@@]1(O)[C@H](C)C[C@H]2[C@@H]3CCC4=CC(=O)C=C[C@]4(C)[C@@]3(F)[C@@H](O)C[C@@]21C | -5.59% [at 20.6 µM] | –
10 | CCOC(=O)n1ccn(C)c1=S | 7.9% [at 20.6 µM] | –
11 | CCN(CC)C(=O)N1CCN(C)CC1 | -0.0522% [at 20.6 µM] | –
12 | CN(C/C=C/c1ccccc1)Cc1cccc2ccccc12 | – | 10 µM (active)
13 | C[C@@H]1C[C@H]2[C@@H]3C[C@H](F)C4=CC(=O)C(Cl)=C[C@]4(C)[C@@]3(F)[C@@H](O)C[C@]2(C)[C@@]1(O)C(=O)CO | -3.03% | –
14 | CCC(C(=O)OCCN(CC)CC)c1ccccc1 (stereo not drawn) | -28.1% | –
15 | CCCCOc1ccc(C(=O)CCN2CCCCC2)cc1 | – | 10 µM (active)
16 | CN(C)CCOc1ccccc1Cc1ccccc1 | – | 3.55 µM (active)
17 | NCCC(O)(P(=O)(O)O)P(=O)(O)O | -5.14% | –
18 | O=C(OCCOCCO)c1ccccc1Nc1cccc(C(F)(F)F)c1 | -27.9% [at 20.6 µM] | –
19 | O=C(COc1ccc(Cl)cc1)N1CCN(Cc2ccc3c(c2)OCO3)CC1 | – | 15.8 µM (active)
20 | O=C(CCCN1CCC(O)(c2ccc(Br)cc2)CC1)c1ccc(F)cc1 | – | 0.126 µM (active)

Row | SMILES | activity change, negative = inhibition | Potency
21 | Cc1cc(N)c2cc(NC(=O)Nc3ccc4nc(C)cc(N)c4c3)ccc2n1 | 23.9% | –
22 | COC(=O)[C@@H]1CC2=CC(=O)CC[C@]2(C)[C@@]23O[C@@H]2C[C@@]2(C)[C@@H](CC[C@@]24CCC(=O)O4)[C@H]13 | -6.72% | –
23 | COc1cc(-c2ccc(=O)[nH]n2)ccc1OC(F)F | 7.91% | –
24 | Cc1ccnc(NS(=O)(=O)c2ccc(N)cc2)n1 | 16% [at 20.6 µM] | –
25 | C[C@]12C=CC(=O)C=C1[C@@H](F)C[C@@H]1[C@@H]2[C@@H](O)C[C@@]2(C)[C@H]1CC[C@]2(O)C(=O)CO | 4.7% | –
26 | O=C1OC2(c3ccc(O)cc3Oc3cc(O)ccc32)c2ccccc21 | – | 0.631 µM (active)
27 | C#C[C@]1(OC(C)=O)CC[C@H]2[C@@H]3CCC4=C[C@@H](OC(C)=O)CC[C@@H]4[C@H]3CC[C@@]21C | -25.6% | –
28 | Oc1ccc(Cl)c2cccnc12 | 24.8% | –
29 | CCCCCCCCCCCCCCCCCC(=O)OCC(O)CO (stereo not drawn) | -3.97% | –
30 | O=C1c2ccccc2C(=O)C1c1ccccc1 | -2.19% [at 20.6 µM] | –
31 | Cc1c(C(C)C)c(=O)n(-c2ccccc2)n1C | -21.6% | –
32 | CC(=O)OCC(=O)[C@@]1(OC(C)=O)[C@@H](C)C[C@H]2[C@@H]3C[C@H](F)C4=CC(=O)C=C[C@]4(C)[C@@]3(F)[C@@H](O)C[C@@]21C | -2.51% | –
33 | CCN1CCCC1=O | -8.24% | –
34 | CCCCOc1cc(C(=O)NCCN(CC)CC)c2ccccc2n1 | – | 4.47 µM (active)
35 | NC(CO)(CO)CO | 19.2% | –
36 | CC(=O)[C@H]1CC[C@H]2[C@@H]3C[C@H](C)C4=CC(=O)CC[C@]4(C)[C@H]3[C@@H](O)C[C@]12C | -19.7% [at 20.6 µM] | –
37 | C=C1C[C@H]2[C@@H]3C=C(C)C4=CC(=O)CC[C@]4(C)[C@H]3CC[C@]2(C)[C@@]1(OC(C)=O)C(C)=O | 4.08% | –
38 | CC(=O)N(O)CCCCCNC(=O)CCC(=O)N(O)CCCCCNC(=O)CCC(=O)N(O)CCCCCN | -11.8% [at 20.6 µM] | –
39 | CN=C(NC#N)Nc1ccc(C2=NNC(=O)CC2C)cc1 (stereo not drawn) | 18% | –

These compounds were tested against Luciferin 4-monooxygenase (Photinus pyralis) (UniProt P08659) (assay: Biochemical firefly luciferase enzyme assay for NPC (AID 624030;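 note: purified P. pyralis luciferase at 10 nM with luciferin and ATP substrate; 0% = DMSO and -100% = full luciferase inhibition by PTC124 control; nearly all actives have a fitted effect of over 70% in size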)). Conditions: purified P. pyralis luciferase, luminescence, 5 min; series mostly up to 58.6 µM; activity change, negative = inhibition: at the top concentration.
Chain of Luciferin 4-monooxygenase (Photinus pyralis) (P08659 whole entry, looked up): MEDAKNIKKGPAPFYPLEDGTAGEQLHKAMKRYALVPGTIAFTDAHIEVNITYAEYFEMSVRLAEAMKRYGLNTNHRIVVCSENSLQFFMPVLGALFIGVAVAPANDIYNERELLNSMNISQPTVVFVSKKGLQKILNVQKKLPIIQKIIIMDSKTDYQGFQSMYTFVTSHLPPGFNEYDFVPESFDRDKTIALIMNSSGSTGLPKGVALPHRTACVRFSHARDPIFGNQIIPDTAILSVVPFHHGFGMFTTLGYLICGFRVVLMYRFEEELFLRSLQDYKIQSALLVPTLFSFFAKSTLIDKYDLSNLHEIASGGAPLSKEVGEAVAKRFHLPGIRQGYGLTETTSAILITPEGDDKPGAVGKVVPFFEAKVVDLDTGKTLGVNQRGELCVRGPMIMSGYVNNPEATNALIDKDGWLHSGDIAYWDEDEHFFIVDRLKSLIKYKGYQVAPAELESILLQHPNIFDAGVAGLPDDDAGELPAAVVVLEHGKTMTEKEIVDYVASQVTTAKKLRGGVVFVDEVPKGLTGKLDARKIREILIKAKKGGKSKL
In short: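 Purified P. pyralis luciferase at 10 nM in 50 mM Tris Acetate (final), luminescence read within 5 minutes of enzyme addition to compounds. Activity normalised to PTC124 versus DMSO; concentration-response curves classed by r2, magnitude and activity.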

Row | SMILES | activity change, negative = inhibition
40 | Cc1c(N(C)CS(=O)(=O)O)c(=O)n(-c2ccccc2)n1C | 0.696% [at 24.9 µM]
41 | COc1ccc(CN2CCN(C(c3ccc(F)cc3)c3ccc(F)cc3)CC2)c(OC)c1OC | 8.16%
42 | COc1c2occc2c(OC)c2c(=O)cc(C)oc12 | 0.197% [at 24.9 µM]
43 | CCN(CC)C(=O)/C(C#N)=C/c1cc(O)c(O)c([N+](=O)[O-])c1 | -7.52%
44 | CN1CCC[C@@H]1c1cccnc1 | -6.51%
45 | Cc1c(C(N)=O)cc([N+](=O)[O-])cc1[N+](=O)[O-] | 3.91%
46 | CN1C(CCl)Nc2cc(Cl)c(S(N)(=O)=O)cc2S1(=O)=O (stereo not drawn) | 1.32%
47 | c1ccc(CNCCNCc2ccccc2)cc1 | 10.7%
48 | CCOC(=O)n1ccn(C)c1=S | -0.0451% [at 24.9 µM]
49 | CCN(CC)C(=O)N1CCN(C)CC1 | -11.4% [at 24.9 µM]
50 | CCC(C(=O)OCCN(CC)CC)c1ccccc1 (stereo not drawn) | -10.5%
51 | CCCCOc1ccc(C(=O)CCN2CCCCC2)cc1 | -2.76% [at 24.9 µM]
52 | CN(C)CCOc1ccccc1Cc1ccccc1 | -17.7%
53 | NCCC(O)(P(=O)(O)O)P(=O)(O)O | -3.14%
54 | O=C(OCCOCCO)c1ccccc1Nc1cccc(C(F)(F)F)c1 | -7.07% [at 24.9 µM]
55 | O=C(COc1ccc(Cl)cc1)N1CCN(Cc2ccc3c(c2)OCO3)CC1 | 0.218%
56 | O=C(CCCN1CCC(O)(c2ccc(Br)cc2)CC1)c1ccc(F)cc1 | 8.61% [at 24.9 µM]

Row | SMILES | activity change, negative = inhibition
57 | Cc1cc(N)c2cc(NC(=O)Nc3ccc4nc(C)cc(N)c4c3)ccc2n1 | 9.68%
58 | COC(=O)[C@@H]1CC2=CC(=O)CC[C@]2(C)[C@@]23O[C@@H]2C[C@@]2(C)[C@@H](CC[C@@]24CCC(=O)O4)[C@H]13 | -1.41%
59 | COc1cc(-c2ccc(=O)[nH]n2)ccc1OC(F)F | -1.48%
60 | Cc1ccnc(NS(=O)(=O)c2ccc(N)cc2)n1 | 1.56% [at 24.9 µM]
61 | C[C@]12C=CC(=O)C=C1[C@@H](F)C[C@@H]1[C@@H]2[C@@H](O)C[C@@]2(C)[C@H]1CC[C@]2(O)C(=O)CO | 1.58%
62 | O=C1OC2(c3ccc(O)cc3Oc3cc(O)ccc32)c2ccccc21 | -5.09%
63 | C#C[C@]1(OC(C)=O)CC[C@H]2[C@@H]3CCC4=C[C@@H](OC(C)=O)CC[C@@H]4[C@H]3CC[C@@]21C | 1.46%
64 | Oc1ccc(Cl)c2cccnc12 | 20.5%
65 | CCCCCCCCCCCCCCCCCC(=O)OCC(O)CO (stereo not drawn) | 3.85%
66 | O=C1c2ccccc2C(=O)C1c1ccccc1 | -2.03% [at 24.9 µM]
67 | Cc1c(C(C)C)c(=O)n(-c2ccccc2)n1C | -1.8%
68 | CC(=O)OCC(=O)[C@@]1(OC(C)=O)[C@@H](C)C[C@H]2[C@@H]3C[C@H](F)C4=CC(=O)C=C[C@]4(C)[C@@]3(F)[C@@H](O)C[C@@]21C | -2.23%
69 | CCN1CCCC1=O | -0.927%
70 | CCCCOc1cc(C(=O)NCCN(CC)CC)c2ccccc2n1 | 4.53% [at 24.9 µM]
71 | NC(CO)(CO)CO | 26.6%
72 | CC(=O)N(O)CCCCCNC(=O)CCC(=O)N(O)CCCCCNC(=O)CCC(=O)N(O)CCCCCN | 4.98% [at 24.9 µM]
73 | CN=C(NC#N)Nc1ccc(C2=NNC(=O)CC2C)cc1 (stereo not drawn) | 0.009%

From PubChem BioAssay (NCATS)
